In PubChem BioAssay (Tox21) one finds Potency data, which are given here for 19 molecules.

Several values for one entry are separate records, joined by “and”; a condition that tells them apart may be missing. Identical values can stand only once. Inconclusive results are not listed. Some compounds were tested as several samples or in several runs, with calls that do not always agree. Activity calls are given as the source filed them. Unless noted, calls come from the whole dose curve; as a rule, active = well fitted curve in the direction sought with a large enough effect in the repeat runs; inconclusive = weak or mixed curves; inactive = no such curve, though single readings can be large; an effect the other way counts as inactive or inconclusive.

Experiment [1] in a line: qHTS assay to identify small molecule antagonists of the glucocorticoid receptor (GR) signaling pathway - cell viability counter screen (AID 720693). Note: nearly all actives have a fitted effect of over 55% in size. The following applies: GR-bla HeLa viability, CellTiter-Glo luminescence, 18 h, with 5 nM dexamethasone present; series mostly up to 58.5 µM.
Experiment [2] is described as follows: qHTS assay for identifying genotoxic compounds that show differential cytotoxicity against isogenic chicken DT40 cell lines with known DNA damage response pathways - Rev3 mutant cell line (AID 743014). Note: nearly all actives have a fitted effect of over 55% in size. Note: potency is the fitted concentration of half-maximal effect. Conditions: chicken DT40 Rev3-/- viability, CellTiter-Glo, 40 h; series mostly up to 68.4 µM. For orientation: Quantitative high-throughput screening tests each substance at several concentrations.

Experiment [3] in a line: qHTS assay for identifying genotoxic compounds that show differential cytotoxicity against isogenic chicken DT40 cell lines with known DNA damage response pathways - Rad54/Ku70 mutant cell line (AID 743015). Note: nearly all actives have a fitted effect of over 60% in size. Note: potency is the fitted concentration of half-maximal effect. Conditions: DT40 Rad54/Ku70 mutant viability, CellTiter-Glo, 40 h; series mostly up to 66.8 µM.
Experiment [4] can be described thus: qHTS assay to identify small molecule antagonists of the androgen receptor (AR) signaling pathway - cell viability counter screen (AID 743033; note: nearly all actives have a fitted effect of over 45% in size; note: potency is the fitted concentration of half-maximal effect). Conditions: AR-bla HEK293 viability, CellTiter-Glo luminescence, 16 h; series mostly up to 58.5 µM.
The nature of experiment [5]: qHTS assay to identify small molecule antagonists of the androgen receptor (AR) signaling pathway using the MDA cell line - cell viability counter screen (AID 743041; note: nearly all actives have a fitted effect of over 45% in size). Conditions: MDA-kb2 viability, CellTiter-Fluor, 16 h, cells co-treated with R1881 androgen agonist; series mostly up to 70.3 µM. In short, it runs like this: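 Viability counter screen run alongside the AR antagonist reporter: cells seeded 5 h before compound, R1881 added, 16 h incubation at 37C without CO2, fluorescent CellTiter-Fluor signal quantified.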

A short description of experiment [6]: qHTS assay to identify small molecule antagonists of the thyroid receptor (TR) signaling pathway - cell viability counter screen (AID 743064). Note: nearly all actives have a fitted effect of over 50% in size. Note: potency is the fitted concentration of half-maximal effect. The following applies: GH3.TRE-Luc viability, CellTiter-Fluor, 24 h; series mostly up to 70.3 µM. In short, it runs like this:
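Viability of T3-stimulated (1 nM final) GH3.TRE-Luc cells is measured by CellTiter-Fluor fluorescence after 23.5 h compound exposure at 37 °C plus 30 min reagent incubation.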

Experiment [7] in a line: qHTS assay for identifying genotoxic compounds that show differential cytotoxicity against isogenic chicken DT40 cell lines with known DNA damage response pathways - wild type cell line (AID 743012). Note: nearly all actives have a fitted effect of over 60% in size. Note: potency is the fitted concentration of half-maximal effect. Conditions: DT40 wild type chicken cells viability, CellTiter-Glo, 40 h; series mostly up to 68.4 µM. The gist of the method:
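Using parental DT40 (300 cells/well), compounds delivered in DMSO incubate 40 h at 37 C/5% CO2. CellTiter-Glo reagent then stands 30 min at room temperature, and luminescence gives cell viability.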

The target in experiment [8] is Androgen receptor (Homo sapiens) (UniProt P10275). The experiment is described as follows: qHTS assay to identify small molecule agonists of the androgen receptor (AR) signaling pathway (AID 743036; active = well fitted activation curve with a large enough effect in the signal ratio in the repeat runs, with a control signal flat, not every such curve was filed as active; the % refers to the signal ratio). Conditions: HEK293 AR-UAS-bla GripTite, beta-lactamase FRET ratio, 16 h; series mostly up to 62.4 µM. The gist of the method: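 Screening used 2,000 AR-bla HEK293 cells per well, treated 16 h at 37C with test compounds in DMSO alongside positive and DMSO-only controls; beta-lactamase activity was then read by LiveBLAzer B/G FRET fluorescence after 2 h at room temperature.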

For experiment [9] the target is unchanged. The experiment in a line: qHTS assay to identify small molecule agonists of the androgen receptor (AR) signaling pathway using the MDA cell line (AID 743040; note: nearly all actives have a fitted effect of over 20% in size). Conditions: MDA-kb2 AR-luc cells, MMTV luciferase, 16 h; activity change: at 70.3 µM (top of the series), stronger effect = higher value. The gist of the method: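 Luminescence from ONE-Glo, read after 30 min at room temperature, reflects MMTV-driven luciferase in MDA-kb2 cells (AR- and GR-responsive). Treatment lasted 16 h at 37C, 0% CO2.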

Experiment [10] shares this target. The experiment is described as follows: qHTS assay to identify small molecule antagonists of the androgen receptor (AR) signaling pathway using the MDA cell line (AID 743042; note: nearly all actives have a fitted effect of over 55% in size; note: potency is the fitted concentration of half-maximal effect). The following applies: MDA-kb2 AR-luc, MMTV luciferase, R1881 antagonist, 16 h; series mostly up to 70.3 µM. In short, it runs like this: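 MDA-kb2 cells (human breast carcinoma, stably carrying an MMTV-luciferase reporter responsive to AR and GR) were plated at 3,000 cells/well and preincubated 5 hr at 37C, then given compound plus R1881 agonist for 16 h. ONE-Glo luminescence was read.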

Chain of Androgen receptor (Homo sapiens) (P10275 whole entry, looked up): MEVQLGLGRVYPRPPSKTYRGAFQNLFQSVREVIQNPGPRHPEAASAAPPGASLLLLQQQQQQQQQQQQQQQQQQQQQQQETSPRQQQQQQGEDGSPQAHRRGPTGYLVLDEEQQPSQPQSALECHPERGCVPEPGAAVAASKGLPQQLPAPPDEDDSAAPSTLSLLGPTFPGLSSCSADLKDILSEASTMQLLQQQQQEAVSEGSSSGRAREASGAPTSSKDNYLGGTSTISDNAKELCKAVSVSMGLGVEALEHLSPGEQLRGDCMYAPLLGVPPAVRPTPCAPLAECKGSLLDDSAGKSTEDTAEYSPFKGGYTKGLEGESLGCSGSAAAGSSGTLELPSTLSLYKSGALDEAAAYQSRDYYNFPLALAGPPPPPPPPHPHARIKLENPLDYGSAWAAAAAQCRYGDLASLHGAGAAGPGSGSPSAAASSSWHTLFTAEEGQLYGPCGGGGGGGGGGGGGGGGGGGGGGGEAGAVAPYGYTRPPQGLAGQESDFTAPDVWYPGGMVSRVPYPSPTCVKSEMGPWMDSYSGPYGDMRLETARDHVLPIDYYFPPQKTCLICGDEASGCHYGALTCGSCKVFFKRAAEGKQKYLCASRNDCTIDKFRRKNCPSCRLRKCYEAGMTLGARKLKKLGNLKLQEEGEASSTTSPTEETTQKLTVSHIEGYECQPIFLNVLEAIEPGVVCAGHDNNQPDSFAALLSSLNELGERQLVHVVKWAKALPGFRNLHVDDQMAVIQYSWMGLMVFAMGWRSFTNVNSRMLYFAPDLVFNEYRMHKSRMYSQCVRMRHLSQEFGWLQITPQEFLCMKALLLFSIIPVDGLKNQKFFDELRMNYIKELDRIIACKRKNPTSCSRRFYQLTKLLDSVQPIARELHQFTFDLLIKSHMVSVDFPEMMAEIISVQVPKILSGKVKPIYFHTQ

For `CCCCOCCOP(=O)(OCCOCCCC)OCCOCCCC`, the Potency result in experiment [1], in [4] and in experiment [5] was “inactive” in each case. In addition, the Potency in [2] is 54.5 µM (active); in experiment [3], 48.6 µM (active); in experiment [6], 54.5 µM (active) and inactive.
Regarding `Cc1ccc(OP(=O)(Oc2ccc(C)cc2)Oc2ccc(C)cc2)cc1`, the Potency result in [1], in experiment [4] and in [6] was “inactive” each time. For the same molecule, the Potency in [2] is 38.6 µM (active); in experiment [3] it was 43.2 µM (active) and 48.6 µM (active).
As to `NNC(=S)NN`, the Potency result in experiment [1], in [4], in experiment [5] and in experiment [6] was “inactive” in each case. Besides, the figures for the Potency in experiment [7], in experiment [2] and in [3] were 61.1 µM (active), 54.5 µM (active) and 43.3 µM (active), respectively.
In the case of `CCC(CC)Nc1c([N+](=O)[O-])cc(C)c(C)c1[N+](=O)[O-]`, the Potency result in experiment [1], in experiment [2], in experiment [4] and in experiment [5] was “inactive” in each case. Moreover, the Potency entry in experiment [3] is “inactive and 54.4 µM (active)”.
As to `ClC1C(Cl)C(Cl)C(Cl)C(Cl)C1Cl` (centres undefined), the Potency result in experiment [1], in experiment [4], in experiment [5] and in [6] was “inactive” each time. Also, the Potency entry is “inactive and 54.5 µM (active)” in [7]; “inactive and 48.6 µM (active) and 24.3 µM (active)” in experiment [2]; “inactive and 48.6 µM (active) and 17.2 µM (active)” in experiment [3].
On to `CCOC(=S)S`, for which the Potency result in [1] and in experiment [6] was “inactive” each time. The Potency was 24.3 µM (active) and 16.3 µM (active) in [7]; 21.7 µM (active) and 16.3 µM (active) in [2]; 24.3 µM (active) and 16.3 µM (active) in experiment [3]; 13.8 µM (active) and 8.26 µM (active) in [4].
Consider `CC(C)(c1cc(Cl)c(O)c(Cl)c1)c1cc(Cl)c(O)c(Cl)c1`, for which the Potency result in experiment [1], in [7], in [2], in experiment [3] and in [5] was “inactive” in each case. Further, the Potency entry in experiment [6] is “inactive and 61.1 µM (active)”.
With `CC(C)(C)c1ccccc1O`, the Potency result in experiment [1], in [3], in experiment [4], in [5] and in experiment [6] was “inactive” throughout. Also, the Potency in [2] is 61.1 µM (active).
On to `c1cc(OCC2CO2)ccc1Cc1ccc(OCC2CO2)cc1` (centres undefined), for which the Potency in experiment [7] is 13.7 µM (active); in [2], 2.44 µM (active) and 1.54 µM (active); in [3], 61.4 µM (active) and 15.4 µM (active); in experiment [6], 43.5 µM (active) and 48.6 µM (active). Besides, the Potency result in experiment [4], in experiment [8], in experiment [9], in experiment [5] and in experiment [10] was “inactive” throughout.
On to `C=CC(=O)OCCO`, for which the Potency entry in experiment [1], in [2], in [4], in experiment [5] and in [6] was “inactive” in each case. For the same molecule, the Potency result in [3] was “inactive and 43.3 µM (active)”.
Take `CNC(=O)Oc1cccc2c1OC(C)(C)O2`: the Potency entry in experiment [1], in experiment [7], in experiment [2], in experiment [3], in experiment [4] and in [5] was “inactive” throughout. Besides, in [6], the Potency result was “inactive”.
As for `CCN(N=O)C(N)=O`, the Potency result in [1], in experiment [7], in [2], in [3], in [4] and in experiment [5] was “inactive” each time. Moreover, in experiment [6], the Potency entry is “inactive”.
As for `CCCCCc1cc(O)cc(O)c1`, the Potency result in [1], in [7], in [2], in experiment [4], in experiment [5] and in [6] was “inactive” each time.
Turning to `Nc1c(Cl)cc([N+](=O)[O-])cc1Cl`, the Potency result in [1], in [8], in [9], in experiment [5] and in [6] was “inactive” in each case. The Potency entry in [2] is “inactive and 61.1 µM (active)”; in experiment [3], “inactive and 61.1 µM (active)”; in experiment [10] it was “inactive and 61.1 µM (active)”.
Take `CCOP(=S)(OCC)O/N=C(\C#N)c1ccccc1`: the Potency result in [1], in experiment [7], in experiment [2], in experiment [3], in experiment [4] and in experiment [5] was “inactive” in each case. Also, the Potency result in [6] was “inactive”.
For `O=P(Oc1ccccc1)(Oc1ccccc1)Oc1ccccc1`, the Potency result in experiment [1], in experiment [4], in [5] and in experiment [6] was “inactive” each time. Besides, the Potency in [7] is 54.2 µM (active) and 48.6 µM (active); in experiment [2], 60.8 µM (active) and 48.6 µM (active); in experiment [3], 38.4 µM (active) and 27.3 µM (active).
For `CC(C)C(=O)OCC(C)(C)C(OC(=O)C(C)C)C(C)C` (centres undefined), the Potency result in [1], in experiment [4], in experiment [5] and in experiment [6] was “inactive” in each case.
Regarding `CCC(C)c1cc([N+](=O)[O-])cc([N+](=O)[O-])c1O` (centres undefined), in [1], the Potency entry was “inactive”. Also, the Potency entry in experiment [7] is “inactive and 27.3 µM (active)”; in experiment [2], “inactive and 30.6 µM (active)”; in experiment [3] it was “inactive and 27.3 µM (active)”; in experiment [4], “inactive and 19.5 µM (active)”; in experiment [6], 27.3 µM (active).
In the case of `CC(C)(OOC(C)(C)c1ccccc1)c1ccccc1`, the Potency entry in experiment [1], in experiment [4], in experiment [8], in experiment [9], in experiment [5] and in experiment [10] was “inactive” throughout. The Potency entry is “inactive and 54.5 µM (active)” in experiment [7]; 30.6 µM (active) in [3]; 42.7 µM (active) in experiment [6].
